Structures are written as SMILES. The campaign covered roughly 340,000 compounds. About 6,200 (1.8%) were called active. Where a call stands in place of a potency, no number is given. Inconclusive results (about 10%) are left out. The sample holds actives, similar compounds and a random draw of the others, so the mix is not that of the screen. Unmarked numbers belong to inactive results. Calls come from the whole dose curve; as a rule, active = well fitted activation curve with a large enough effect; inconclusive = small, poorly fitted or top-dose-only effect; inactive = no such curve, though single readings can be large or run the other way.
Potency is the fitted concentration of half-maximal effect.

The nature of the test: A quantitative high throughput screen for small molecules that induce DNA re-replication in SW480 colon adenocarcinoma cells. Note: nearly all actives have a fitted effect of over 55% in size. Particulars: Hoechst DNA content imaging, 48 h; series mostly up to 46.1 µM. The essentials: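 SW480 cells exposed to compounds for 48 hr at 37 C, 5% CO2, then Hoechst-stained 40 min. Nuclear DNA content imaged by fluorescence scanning (405 nm excitation, 500-530 nm emission); re-replication scored as increased high-intensity nuclei.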
As to `N#CCCN(C(=O)COC(=O)c1ccc2c(c1)OCCO2)c1ccccc1`, the Potency result is “inactive”.
The same measure, in the same setting: for `Cc1ccc(S(=O)(=O)Nc2nc(C)cc(N/N=C/c3ccc(O)cc3)n2)cc1` the value was “inactive”; for `NC1=NOC(=O)C1C1CCCCC1` (stereo not drawn), “inactive”; for `CCCC(=O)C1CCN(Cc2ccccc2)CC1`, “inactive”.
The same measure, in the same setting: to `Cc1nnc(OCC(=O)NCCC2=CCCCC2)c2ccccc12` belongs 16.4 µM (active); to `COc1ccc(C2NC(=O)N(C)C(C)=C2[N+](=O)[O-])cc1` (stereo not drawn), “inactive”.
Still for that read-out and setting: for `O=S1(=O)CSCS(=O)(=O)C1` the value was “inactive”; for `CN1CCN(CCCNC(=O)c2ccc(/C=C3\Oc4ccccc4N(Cc4ccc(Cl)cc4)C3=O)cc2)CC1`, “inactive”.
Take `CC1CN(C(=O)c2ccc([N+](=O)[O-])s2)CC(C)O1` (stereo not drawn): the Potency entry is “inactive”.
`COc1ccccc1-c1cc(C(=O)NCCCn2ccnc2)no1`: the Potency result is “inactive”.
Take `COc1ccc2c(c1)c(=Cc1ccc(N(C)C)cc1)c1cc(-c3ccccc3)[n+](C)n12`: the Potency entry was “inactive”.
Same read-out and setting: for `COc1ccc(Cn2cc(CN3CCS(=O)(=O)N(Cc4ccc(-c5cccc(Cl)c5)cc4)C(C)C3=O)nn2)cc1` (stereo not drawn) the value was “inactive”.
The same measure, in the same setting: for `COc1ccc(Nc2oc(-c3ccccc3Cl)nc2C#N)cc1` the value was 10.3 µM (active).
The same measure, in the same setting: for `C[C@@H]1ON(C)[C@H]2C[C@H]3c4cc(N5CCN(C)CC5)ccc4CCN3C(=O)[C@@H]12` the value was “inactive”; for `Cc1cc(Cl)ccc1OCCCC(=O)NCc1ccncc1`, “inactive”; for `CN(C)c1ccc(/C=N/Nc2cc(N3CCOCC3)nc(N3CCOCC3)n2)cc1`, “inactive”.
On to `Cc1ccc(S(=O)(=O)N2CCOCC2)cc1NC(=O)COC(=O)c1cnccn1`, for which the Potency entry is “inactive”.
Regarding `O=S(=O)(NCC1CN(S(=O)(=O)c2ccc3c(c2)OCCO3)C1)c1c(F)cccc1F`, the Potency entry was “inactive”.
On the same count and under the same terms, to `Cc1ccc(S(=O)(=O)c2c(COC(=O)c3cccc(Cl)c3)c(-c3ccccc3)nn2C)cc1` belongs “inactive”; to `O=C(CSc1nc2ccccc2c(=O)n1Cc1ccc(F)cc1)NCC1CCCO1` (stereo not drawn), “inactive”.
For `Cc1ccc(C2CC(=O)NC(SCC(=O)OCc3ccccc3)=C2C#N)o1` (stereo not drawn), the Potency result was “inactive”.
As to `COCc1cc(C)nc2sc(C(=O)NC3CCCCC3)c(N)c12`, the Potency entry was “inactive”.
With `COc1ccc(-c2ccc(Nc3ccc(S(=O)(=O)N4CCCC4)cc3)nn2)cc1OC`, the Potency result is “inactive”.
The same measure, in the same setting: to `Cc1ccc(C(=O)Nc2ccn(C)n2)cc1` belongs 18.4 µM (active); to `O=C(c1ccccc1)N1N=C(c2ccccc2O)CC1c1ccc(Br)cc1` (stereo not drawn), “inactive”; to `O=C(COc1cccnc1[N+](=O)[O-])Nc1ccc(Cl)cc1F`, “inactive”.
Same read-out and setting: to `COc1ccc(C)cc1S(=O)(=O)N(CC(=O)Nc1cccc([N+](=O)[O-])c1)c1ccc(C)cc1` belongs “inactive”; to `O=C(Cc1ccc(Cl)cc1)NC(=S)Nc1ccccc1O`, “inactive”.
Consider `COCCCN1C(=O)C(=O)/C(=C(/O)c2ccc3c(c2)CC(C)O3)C1c1cccnc1` (stereo not drawn), for which the Potency entry is “inactive”.
In the case of `O=C(NCCC1CCCCN1S(=O)(=O)c1ccccc1)C(=O)NCC1CCCO1` (stereo not drawn), the Potency result is “inactive”.
On the same count and under the same terms, for `COc1ccc(CC(=O)Nc2ccc(C(=O)NC(C)(C)C)cc2)cc1` the value was “inactive”; for `c1ccc(C(=NNc2nc3ccccc3s2)c2ccccn2)cc1`, 0.259 µM (active).
Still for that read-out and setting: to `O=C1COc2c1ccc(O)c2O` belongs “inactive”; to `O=C(c1[nH]ncc1-c1ccc(Cl)cc1)C1CO1` (stereo not drawn), 16.4 µM (active); to `COc1ccc(-c2nnc(SC(C)C(=O)NC3CC3)o2)cc1` (stereo not drawn), “inactive”.
Same read-out and setting: for `C[C@@H]1CN([C@H](C)CO)C(=O)c2cc(NC(=O)NC3CCCCC3)ccc2O[C@H]1CN(C)S(C)(=O)=O` the value was “inactive”; for `Cc1c[n+]([O-])ccc1[N+](=O)[O-]`, “inactive”; for `N#CCc1c(C#N)c(N)nc(N2CCCC2)c1C#N`, 14.6 µM (active).
Consider `COc1ccc(CCNC(=O)Cn2c(=O)n(CC3CCCO3)c(=O)c3ccccc32)cc1OC` (stereo not drawn), for which the Potency entry was “inactive”.
Still for that read-out and setting: to `O=C(NNC(=O)c1ccccc1O)c1ccccc1O` belongs 1.64 µM (active); to `C/C(=N/OC(=O)c1c(-c2c(F)cccc2Cl)noc1C)c1cnccn1`, “inactive”; to `CCN(c1ccccc1)S(=O)(=O)c1ccc(C(=O)Nc2nccs2)cc1`, “inactive”.
Still for that read-out and setting: to `CN(C)C(=O)CCc1ccc2c3c([nH]c2c1)[C@]1(C)[C@@H](C(=O)N2CCCCC2)C[C@H](CC(=O)NCCC2=CCCCC2)C(=O)N1CC3` belongs “inactive”.
In the case of `CCOC(=O)c1cc2c(=O)n3ccccc3nc2n(CC(C)C)c1=NC(=O)c1c(-c2c(F)cccc2Cl)noc1C`, the Potency is 13 µM (active).
Still for that read-out and setting: to `COc1ccccc1N1CCN(C(=O)c2cc(=O)c3cc(C)ccc3o2)CC1` belongs “inactive”.
On the same count and under the same terms, for `Cc1ccc(Cn2c(C)c3cnn(CC(=O)NCCN4CCOCC4)c(=O)c3c2C)cc1` the value was “inactive”; for `Cc1nn(C)cc1/C=N/NC(=O)c1sc2ccccc2c1Cl`, “inactive”; for `Cc1nnc(N/N=C/c2ccccn2)[nH]c1=O`, 1.3 µM (active).
Same read-out and setting: for `COC(=O)c1ccc(CNC(=O)Cn2cc(C)c(=O)[nH]c2=O)cc1` the value was “inactive”.
With `O=C(Nc1ccc(N2CCOCC2)cc1)c1cccc(S(=O)(=O)N2CCOCC2)c1`, the Potency entry is “inactive”.
On to `COc1cccc(C(=O)Nc2ccc(N3CCN(C(=O)c4ccco4)CC3)cc2)c1`, for which the Potency is 18.4 µM (active).
On the same count and under the same terms, to `O=C(CCNC(=O)c1ccccc1)Nc1nc2ccccc2s1` belongs “inactive”.
As for `Cn1nc(-c2ccccc2)c(CSc2cccc(Cl)c2)c1Cl`, the Potency is 16.4 µM (active).
Still for that read-out and setting: to `CC(=O)NC(CC(=O)Nc1ccc(S(=O)(=O)N2CCOCC2)cc1)c1ccccc1` (stereo not drawn) belongs “inactive”.
On to `CCCn1c(=NC(C)=O)c(C(=O)OCC)cc2c(=O)n3ccccc3nc21`, for which the Potency entry was “inactive”.
Take `Cc1ccc(C2=N/C(=C\c3ccc(OS(=O)(=O)c4ccc(C)cc4)cc3)C(=O)O2)cc1`: the Potency result is “inactive”.
Same read-out and setting: to `CCN(C[C@H]1N[C@@](CC)(C(=O)OC)[C@H]2C(=O)N(C)C(=O)[C@@H]12)C(=O)Nc1ccc(F)cc1` belongs “inactive”; to `Cc1cccc(C(=O)NCC(=O)OCC(=O)N2CC3(C)CC2CC(C)(C)C3)c1` (stereo not drawn), “inactive”.
Same read-out and setting: for `O=[N+]([O-])c1ccccc1NCc1ccc(Cl)cc1` the value was “inactive”.
Still for that read-out and setting: for `C(#CCN1CCOCC1)CCCN1CCOCC1` the value was “inactive”; for `CCOC(=O)c1sc(NC(=O)CSc2ncccn2)c(C#N)c1C`, 7.31 µM (active); for `CCN(C[C@H]1N[C@@](Cc2ccccc2)(C(=O)OC)[C@H]2C(=O)N(Cc3ccccc3)C(=O)[C@@H]12)C(=O)c1ccc(C)cc1`, “inactive”.
With `COc1ccc(S(=O)(=O)N(C)C[C@H]2Oc3ccc(NS(=O)(=O)c4cccs4)cc3CC(=O)N([C@H](C)CO)C[C@H]2C)cc1`, the re-replication activation was -2.46% [at 9.22 µM].

Values taken from PubChem BioAssay AID624297 (National Center for Advancing Translational Sciences (NCATS), 2012).
